Assay outcomes as filed in PubChem BioAssay.
NOMO-1 viab: STK33 inhibitor candidate reducing NOMO-1 cell viability; 37,000 tested, 7.5% active; NOMO-1 AML viability, CellTiter-Glo luminescence, 72 h; inhibition, % (concentration not given with the values); in the data active = inhibition above about 80%; inconclusive = no clear call, values can overlap the other calls
MITF inh: blocks MITF activity | 37,000 tested, 0.28% active | TRPM1 promoter luciferase, luminescence, 24 h | inhibition, % (test concentration not listed) | AID 2240; in the data active = inhibition above about 85%; inconclusive = no clear call, values can overlap the other calls; inactive = below about 68%;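 also: human melanocyte line stably carrying TRPM1 promoter luciferase reporter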
ROS inducer: inducers of reactive oxygen species in cancer cells. U2OS ROS induction, H2DCF-DA fluorescence. ROS induction (% of piperlongumine), % at 10 µM. 46,000 tested, 2% active; in the data active = ROS induction above about 79%, passing the limit was not always enough; inconclusive = no clear call, values can overlap the other calls;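 also: 0% = DMSO vehicle median and 100% = reference compound median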
PD-1 reverse act: reversal of PD-1 mediated T-cell inhibition; activation, % (no concentration beside the values); 29,000 tested, under 10 active; primary human CD4 T cells, PD-L1 beads, CellTiter-Glo 96 h; call rule not given here;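 also: 0% = median vehicle wells and 100% = positive control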
YB-1 expr inh: YB-1 expression inhibition; U2OS, qRT-PCR YB-1 vs CDIP delta delta Cp, 16 h; stronger effect = higher value; zero = DMSO, each unit about twofold; delta delta Cp (YB-1 minus CDIP) (test concentration not listed); 30,000 tested, 0.37% active; AID 434959;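 active = delta delta Cp rounded down to an integer at or above 3, about 3 SD of DMSO wells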;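 also: higher means less YB-1 transcript or more CDIP transcript relative to DMSO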
* = called active by the depositor. Only a selection was taken, and hits are over-represented in it overall.

For CC(C)NC(=O)Nc1ccc2c(c1)CC(=O)N([C@@H](C)CO)C[C@H](C)[C@H](CN(C)C(=O)Nc1ccc(F)cc1)O2 the results were NOMO-1 viab -6.2, MITF inh -1.6, ROS inducer 111.2*, PD-1 reverse act 0.2 and YB-1 expr inh -0.682.
Screening C=CCNC(=O)[C@@H]1[C@H]2C(=O)O[C@H](c3ccccc3)[C@H](c3ccccc3)N2[C@H](c2ccccc2OCCO)[C@@]12C(=O)Nc1ccc(C#CCCO)cc12 returned ROS inducer 135.0* and YB-1 expr inh -0.0856.
Screening CCCOC(=O)c1ccc(NC(=O)c2ccc(C)c(Br)c2)cc1 returned ROS inducer 6.1.
Screening COc1cc(OC)cc(-c2nnc(SCC(=O)Nc3ccc(I)cc3)o2)c1 returned NOMO-1 viab 89.7*, MITF inh -28.4, ROS inducer 15.7 and PD-1 reverse act -4.6.
`C[C@@H]1CN([C@H](C)CO)C(=O)Cc2cc(NS(=O)(=O)c3ccc(Cl)cc3)ccc2O[C@H]1CN(C)C(=O)Nc1ccc(F)cc1` gave NOMO-1 viab 4.8, MITF inh -2.6, ROS inducer -2.8 and YB-1 expr inh 0.145.
COc1ccc(-c2nnc(SCC(=O)Nc3ccc(Br)c(C)c3C)n2C)cc1 was read as NOMO-1 viab 21.5, MITF inh 1.1, ROS inducer 9.1 and PD-1 reverse act -0.6.
C[C@@H]1CN([C@@H](C)CO)C(=O)c2cc(N(C)C)ccc2O[C@@H]1CN(C)Cc1ccc(Oc2ccccc2)cc1 was read as NOMO-1 viab 89.8*, MITF inh 10.1, ROS inducer 4.2, PD-1 reverse act -0.5 and YB-1 expr inh -0.562.
COc1ccc(S(=O)(=O)N(C)C[C@@H]2Oc3c(NS(=O)(=O)c4ccc(F)cc4)cccc3C(=O)N([C@H](C)CO)C[C@@H]2C)cc1 was read as NOMO-1 viab 13.0, MITF inh 0.2, ROS inducer 2.9, PD-1 reverse act -1.6 and YB-1 expr inh 0.158.
`C[C@H](CO)N1C[C@H](C)[C@@H](CN(C)Cc2ccc(-c3ccccc3)cc2)Oc2c(NC(=O)CCCCCC(=O)Nc3ccccc3N)cccc2C1=O` gave NOMO-1 viab 125.0*, MITF inh 28.0, ROS inducer 117.0*, PD-1 reverse act -1.9 and YB-1 expr inh -0.198.
`C[C@@H]1CN([C@@H](C)CO)C(=O)c2cc(NC(=O)CCN3CCOCC3)ccc2O[C@H]1CN(C)Cc1ccc(C(=O)Nc2ccccc2N)cc1` gave ROS inducer -4.0 and YB-1 expr inh 0.125.
For C[C@@H]1CN([C@H](C)CO)C(=O)c2cc(NC(=O)Nc3cccc4ccccc34)ccc2O[C@H]1CN(C)Cc1ccc(Cl)c(Cl)c1 the results were NOMO-1 viab 111.5*, MITF inh 19.2, ROS inducer 14.5, PD-1 reverse act -2.5 and YB-1 expr inh 0.0338.
`C[C@@H]1CN([C@H](C)CO)C(=O)c2cccc(NC(=O)Nc3ccc(C(F)(F)F)cc3)c2O[C@@H]1CN(C)Cc1ccc(C(F)(F)F)cc1` gave NOMO-1 viab 111.3*, MITF inh 5.6, ROS inducer 11.2, PD-1 reverse act -3.3 and YB-1 expr inh 0.241.
For CCC(SC1=NCCS1)C(=O)Nc1ccc(NC(C)=O)cc1 (configuration not stated) the results were NOMO-1 viab 22.2, MITF inh 0.9, ROS inducer 12.5 and PD-1 reverse act 0.0.
Screening COc1ccc(CN(C)C[C@H]2Oc3ccc(NC(=O)Nc4ccc(C(F)(F)F)cc4)cc3CC(=O)N([C@H](C)CO)C[C@H]2C)cc1 returned NOMO-1 viab 127.0*, MITF inh 52.1, ROS inducer 16.1, PD-1 reverse act -3.4 and YB-1 expr inh -0.0864.
COc1cc(/C=C2/SC(=Nc3cc(C)cc(C)c3)NC2=O)cc(Br)c1OC was read as NOMO-1 viab 119.8*, MITF inh 10.3, ROS inducer 23.8, PD-1 reverse act 2.4 and YB-1 expr inh 0.0302.
COc1cc(COc2ccc3c4c(c(=O)oc3c2)CCC4)cc(OC)c1OC was read as NOMO-1 viab 33.7, MITF inh 11.0, ROS inducer 34.9, PD-1 reverse act 1.6 and YB-1 expr inh 0.0399.
`CC(=O)N1Cc2ccccc2C[C@]2(N=C(c3ccc(OCCCO)cc3)O[C@@H]2c2ccccc2)C1=O` gave ROS inducer 33.8 and YB-1 expr inh 0.173.
Screening CC(C)=CCc1c(O)cc2oc3c(CC=C(C)C)c(O)c(O)c(CC=C(C)C)c3c(=O)c2c1O returned ROS inducer 13.6 and YB-1 expr inh -0.791.
C[C@@H]1CN([C@H](C)CO)C(=O)c2cc(NC(=O)Cc3cn(C)c4ccccc34)ccc2O[C@@H]1CN(C)Cc1ccc(Cl)c(Cl)c1 was read as NOMO-1 viab 111.7*, MITF inh 49.4, ROS inducer 11.0, PD-1 reverse act -2.8 and YB-1 expr inh 0.24.
`COc1cccc2cc(C(=O)CC3(O)C(=O)N(Cc4ccccc4)c4ccc(Br)cc43)c(=O)oc12` (configuration not stated) gave NOMO-1 viab 127.0*, MITF inh 14.3, ROS inducer inconclusive and PD-1 reverse act -6.3.
Screening COc1ccc(NC(=O)Nc2cccc3c2O[C@@H](CN(C)S(C)(=O)=O)[C@H](C)CN([C@@H](C)CO)C3=O)cc1 returned NOMO-1 viab -0.7, MITF inh -9.0, ROS inducer 111.5*, PD-1 reverse act -1.0 and YB-1 expr inh 0.737.
`Cc1ccc(S(=O)(=O)Nc2ccc3c(c2)C(=O)N([C@@H](C)CO)C[C@@H](C)[C@@H](CN(C)Cc2ccc(C(F)(F)F)cc2)O3)cc1` gave NOMO-1 viab 97.7*, MITF inh 26.8, ROS inducer 5.0, PD-1 reverse act -1.1 and YB-1 expr inh 0.285.
Screening CCOc1ccccc1NC(=O)C(C)Oc1ccc(OC)cc1 (configuration not stated) returned NOMO-1 viab 105.1*, MITF inh 24.3, ROS inducer 2.0 and PD-1 reverse act -3.4.
Screening COc1ccc(NC(=O)Nc2ccc3c(c2)CC(=O)N([C@H](C)CO)C[C@H](C)[C@H](CN(C)S(=O)(=O)c2ccc(Cl)cc2)O3)cc1 returned NOMO-1 viab 122.5*, MITF inh 38.4, ROS inducer -5.7 and YB-1 expr inh -0.0957.
C[C@@H]1CN([C@@H](C)CO)C(=O)c2cc(NC(=O)CCC(F)(F)F)ccc2O[C@@H]1CN(C)Cc1ccc(Cl)c(Cl)c1 was read as NOMO-1 viab 93.2*, MITF inh -2.3, ROS inducer 14.0, PD-1 reverse act -2.4 and YB-1 expr inh -0.00437.
For C[C@H](CO)N1C[C@H](C)[C@H](CN(C)C(=O)Nc2ccccc2)Oc2ccc(NC(=O)Cc3ccccc3)cc2CC1=O the results were NOMO-1 viab 16.3, MITF inh -3.2, ROS inducer -1.8 and YB-1 expr inh 4.58*.
For CC1(C)Cc2c(sc3c2c2ncnn2c2nnc(SCC(=O)NCc4ccccc4)n32)CO1 the results were NOMO-1 viab 19.5 and MITF inh 12.6.
`C[C@H](CO)N1C[C@H](C)[C@@H](CN(C)C(=O)Nc2cccc3ccccc23)Oc2ccc(NC(=O)C3CCCCC3)cc2C1=O` gave NOMO-1 viab 13.7, MITF inh -0.6, ROS inducer -2.2, PD-1 reverse act -2.3 and YB-1 expr inh 0.106.
